# According to paper PMC4336329 (PLoS ONE, 2015):
# Out of some 310,000 compounds screened, about 14,000 (4.5%) showed an effect of 50% or more. Effects have a minus sign here. Only a selection was taken, and strong results are over-represented in it overall.
# Molecular target: human ether-à-go-go-related gene (hERG) potassium channel (human, UniProt Q12809)
# Experiment: primary screen, population patch clamp on CHO cells stably expressing hERG; higher = less effect of the substance
# 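Further: peak tail current of the secondary pulse compared with the same well before compound.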
# Chain of human ether-à-go-go-related gene (hERG) potassium channel (Q12809 whole entry, looked up): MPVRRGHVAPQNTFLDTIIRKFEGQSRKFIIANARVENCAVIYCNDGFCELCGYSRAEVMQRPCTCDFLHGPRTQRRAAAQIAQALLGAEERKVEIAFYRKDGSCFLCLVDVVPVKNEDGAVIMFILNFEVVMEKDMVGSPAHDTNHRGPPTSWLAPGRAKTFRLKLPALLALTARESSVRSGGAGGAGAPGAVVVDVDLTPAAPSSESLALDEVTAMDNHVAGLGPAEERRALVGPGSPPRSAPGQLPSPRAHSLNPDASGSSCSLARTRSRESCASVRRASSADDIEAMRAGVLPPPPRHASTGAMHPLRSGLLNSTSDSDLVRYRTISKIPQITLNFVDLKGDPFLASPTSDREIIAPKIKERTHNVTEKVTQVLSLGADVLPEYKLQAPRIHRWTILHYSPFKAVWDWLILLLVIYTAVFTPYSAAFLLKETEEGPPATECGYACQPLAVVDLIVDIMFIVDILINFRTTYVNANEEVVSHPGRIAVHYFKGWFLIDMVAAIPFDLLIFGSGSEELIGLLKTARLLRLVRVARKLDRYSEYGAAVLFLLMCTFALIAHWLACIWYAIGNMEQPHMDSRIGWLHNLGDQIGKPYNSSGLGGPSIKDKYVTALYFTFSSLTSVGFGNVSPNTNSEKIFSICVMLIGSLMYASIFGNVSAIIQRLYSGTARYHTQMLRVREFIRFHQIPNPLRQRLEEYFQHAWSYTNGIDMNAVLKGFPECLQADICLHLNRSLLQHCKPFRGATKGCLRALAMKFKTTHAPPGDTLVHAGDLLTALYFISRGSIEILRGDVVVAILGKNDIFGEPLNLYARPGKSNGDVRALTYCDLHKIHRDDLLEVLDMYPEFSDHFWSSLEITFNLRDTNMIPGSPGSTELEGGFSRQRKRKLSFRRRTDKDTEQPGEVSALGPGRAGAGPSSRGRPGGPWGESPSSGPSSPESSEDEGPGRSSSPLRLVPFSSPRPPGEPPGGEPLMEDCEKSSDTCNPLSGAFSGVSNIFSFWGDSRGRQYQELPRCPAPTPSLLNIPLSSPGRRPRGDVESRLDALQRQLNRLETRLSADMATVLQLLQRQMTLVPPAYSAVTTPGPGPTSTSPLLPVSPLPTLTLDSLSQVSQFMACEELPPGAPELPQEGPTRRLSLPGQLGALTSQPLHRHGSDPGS
row,SMILES,"hERG current change (%, negative = inhibition) at 10uM"
1,Cc1ccc(C(=O)NCC(=O)NC2CCC(C)CC2)s1 (stereo not drawn),2.47%
2,COC(=O)c1c(SCc2cccc3ccccc23)nc(=O)[nH]c1C,7.87%
3,Cc1ccc(C)c(OCCCNC2CCCC2)c1C.O=C(O)C(=O)O,-10.3%
4,Nc1nc2ccccc2n1CCOc1ccc(Br)cc1,-61.2%
5,O=C(C1CCC(=O)N(C2CC2)C1)N1CCC(Oc2ccccc2F)CC1 (stereo not drawn),2.26%
6,COc1ccc(Cl)cc1C(=O)OCC(=O)NCc1cccs1,-28.1%
7,COc1ccc(O)c(CN2CCC(n3nccc3NC(=O)c3ccccc3Cl)CC2)c1,-40.6%
8,COc1ccc(CN2CCC(n3nccc3NC(=O)C3CCCC3)CC2)c(OC)c1,-73.2%
9,Cc1[nH]c2ccccc2c1C(c1ccncc1)N1CCN(c2ccccn2)CC1 (stereo not drawn),8.61%
10,O=C(Nc1ccccc1N1CCCC1)C1CCN(C(=O)c2ccc(Cl)cc2)CC1,-59.8%
11,COc1ccc(-c2nc(C#N)c(N3CCC(C(N)=O)CC3)o2)cc1OC,-10.3%
12,CCN(c1cccc(C)c1)S(=O)(=O)c1cnc[nH]1,9.23%
13,O=C(NC1CCCCCC1)c1cccnc1Sc1ccccc1,-15.4%
14,CN1CCc2c(sc(NC(=O)CS(=O)(=O)c3ccc(F)cc3)c2C(N)=O)C1.Cl,-58.8%
15,COC(=O)c1sccc1NC(=S)N1CCCCC1C (stereo not drawn),-25.6%
16,Cn1cnc2cc(NCc3ccccc3Cl)ccc21,-35%
17,Cc1nn(CC(=O)Nc2ccc(S(=O)(=O)N(C)C)cc2)c(C)c1[N+](=O)[O-],-5.89%
18,Cc1cc(C)n2nc(C(=O)NCc3ccco3)cc2n1,10.4%
19,CC(O)CNc1nc2c(c(=O)n(Cc3ccc(Cl)c(Cl)c3)c(=O)n2C)n1C (stereo not drawn),-17.3%
20,COc1ccc(C2c3ccc4ccccc4c3Oc3ncn(CCO)c(=N)c32)cc1OC (stereo not drawn),-45.7%
21,O=C(CSCc1cccc(CSCC(=O)Nc2ccc3ccccc3c2)n1)Nc1ccc2ccccc2c1,9.54%

row,SMILES,"hERG current change (%, negative = inhibition) at 10uM"
1,CCN1CCN(c2ccc([N+](=O)[O-])c(Sc3nc4ccccc4[nH]3)c2)CC1,-60.4%
2,CCCCNC(=O)c1ccc(CNS(=O)(=O)c2ccc(Br)cc2)cc1,2%
3,Cc1ccc(S(=O)(=O)NCC(=O)OCc2cc(=O)oc3cc(C)ccc23)cc1,-3.27%
4,O=[N+]([O-])c1ccc(Cl)c(NC(=S)N2CCCC2)c1,5.47%
5,O=C(CCN1C(=O)c2ccccc2C1=O)Nn1cnnc1,-0.368%
6,N=c1c(S(=O)(=O)c2ccc(Br)cc2)cc2c(=O)n3ccccc3nc2n1Cc1ccccc1,27%
7,O=c1c(Cc2c(F)cccc2Cl)c(O)ccn1Cc1ccc(F)cc1,-0.211%
8,Cc1ccc(S(=O)(=O)N(Cc2ccccc2)c2ccccc2C(=O)NCc2cccnc2)cc1,-33.2%
9,Cc1cc(C)c(OCCCCNCc2ccccc2)c(Cl)c1.O=C(O)C(=O)O,-68.5%
10,N#Cc1ccc(Cn2c(-c3ccc(F)cc3)noc2=O)cc1,-17.8%
11,CC(=O)N1c2ccc(S(=O)(=O)N3CCC(C(=O)Nc4cccc(Cl)c4)CC3)cc2CC1C (stereo not drawn),15.1%
12,COC(=O)N1CCN(c2ccc(OC)cc2)CC1,4.33%
13,Cc1ccc(C(=O)Cn2ncsc2=N)cc1,-12.5%
14,COc1ccc(N2CC(C(=O)N3CCN(C)CC3)CC2=O)cc1 (stereo not drawn),15.4%
15,COc1ccc(C(=O)N2CCN(Cc3cc(OC)c(O)c(OC)c3)CC2)cc1OC.O=C(O)C(=O)O,8.89%
16,CC(CN1C(C)CCCC1C)OC(=O)c1ccc(Cl)cc1 (stereo not drawn),-44.8%
17,COc1ccc(Cl)cc1C(=O)N1CCC2(CC1)CC(=O)c1ccccc1O2,-80.5%
18,N#Cc1c(-c2ccccc2)nc(SCC(=O)Nc2ccc(OC(F)(F)Cl)cc2)[nH]c1=O,28.5%
19,O=C(NCCNCc1ccc(F)cc1)c1ccco1.O=C(O)C(=O)O,9.99%
20,CCOC(=O)C1CCCN(C(=O)Cn2cnc3c2c(=O)n(C)c(=O)n3C)C1 (stereo not drawn),20.3%
21,CC(=O)c1ccccc1OCCCN1CCCCC1.O=C(O)C(=O)O,-31.8%
